Common to all, as to experiment: DAPPL (digital affinity profiling via proximity ligation, sequencing); 10 mM Tris-HCl pH 7.5, 50 mM NaCl, 1 mM DTT, 4% glycerol, room temperature, 30 min; GST-TFs on glutathione beads, 16-mer random dsDNA library, 0.1% formaldehyde crosslink after washing; high values mean tight binding
The target in one experiment is T1, FLI1 (Homo sapiens, UniProt Q01543 1-452).
T1 sequence: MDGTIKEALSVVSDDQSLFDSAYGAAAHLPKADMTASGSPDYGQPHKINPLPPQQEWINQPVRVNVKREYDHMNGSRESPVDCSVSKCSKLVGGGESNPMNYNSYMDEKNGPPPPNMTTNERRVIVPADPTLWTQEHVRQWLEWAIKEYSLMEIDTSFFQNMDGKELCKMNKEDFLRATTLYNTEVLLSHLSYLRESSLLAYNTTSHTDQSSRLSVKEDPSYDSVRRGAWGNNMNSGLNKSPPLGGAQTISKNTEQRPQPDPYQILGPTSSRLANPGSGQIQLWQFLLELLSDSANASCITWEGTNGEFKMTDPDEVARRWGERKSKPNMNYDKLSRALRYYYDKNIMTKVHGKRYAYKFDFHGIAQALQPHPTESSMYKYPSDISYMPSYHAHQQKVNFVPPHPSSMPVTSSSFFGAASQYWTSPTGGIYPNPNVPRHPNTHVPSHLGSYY
Particulars: protein: recombinant; tags: N-terminal GST; dsDNA, one strand shown. The essentials: (§1)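 In yeast, human transcription factors were expressed with a GST fusion, then pulled down on glutathione beads and given DNA barcodes. Pooled with a tag-only sample, they were exposed to 200 nmole of a 16-mer random double-stranded DNA library (Tris/NaCl/DTT/glycerol buffer, room temperature, 30 min), washed, crosslinked with 0.1% formaldehyde, proximity-ligated using BsaI/T4 ligase for 1 h at 37 °C, PCR-amplified and read on an Illumina NextSeq500. Each hexamer's frequency of reads for a factor, divided by the matching frequency for the tag-only sample, gives the binding signal.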

Another experiment addresses T2, ELK1 (Homo sapiens, UniProt P19419 1-428).
T2 sequence: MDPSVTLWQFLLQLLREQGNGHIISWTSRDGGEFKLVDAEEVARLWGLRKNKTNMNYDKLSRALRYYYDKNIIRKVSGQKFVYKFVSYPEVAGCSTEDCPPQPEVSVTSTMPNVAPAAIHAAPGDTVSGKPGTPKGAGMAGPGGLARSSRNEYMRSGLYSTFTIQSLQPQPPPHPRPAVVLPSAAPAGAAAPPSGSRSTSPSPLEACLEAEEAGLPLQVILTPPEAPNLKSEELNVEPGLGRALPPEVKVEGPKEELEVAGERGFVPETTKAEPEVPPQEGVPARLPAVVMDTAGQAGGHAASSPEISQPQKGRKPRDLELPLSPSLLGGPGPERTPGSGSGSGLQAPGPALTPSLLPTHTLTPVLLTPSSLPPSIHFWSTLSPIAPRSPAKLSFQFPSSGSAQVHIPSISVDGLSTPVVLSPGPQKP
As to conditions: protein: recombinant; tags: N-terminal GST; dsDNA, one strand shown. The gist of the method:
as §1

The target in another experiment is T3, GABPA (Homo sapiens, UniProt Q06546 1-454).
T3 sequence: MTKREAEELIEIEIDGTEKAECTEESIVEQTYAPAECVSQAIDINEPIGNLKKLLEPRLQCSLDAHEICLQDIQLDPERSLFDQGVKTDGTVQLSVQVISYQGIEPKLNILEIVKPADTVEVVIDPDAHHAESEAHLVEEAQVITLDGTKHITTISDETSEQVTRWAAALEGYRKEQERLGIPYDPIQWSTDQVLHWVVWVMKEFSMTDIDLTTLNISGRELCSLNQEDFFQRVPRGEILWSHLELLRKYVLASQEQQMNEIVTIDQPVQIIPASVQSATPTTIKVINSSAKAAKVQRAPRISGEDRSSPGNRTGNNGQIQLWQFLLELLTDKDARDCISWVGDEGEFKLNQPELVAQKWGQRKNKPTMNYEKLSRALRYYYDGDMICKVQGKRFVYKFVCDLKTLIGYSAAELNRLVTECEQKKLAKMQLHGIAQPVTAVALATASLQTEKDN
As to conditions: protein: recombinant; tags: N-terminal GST; dsDNA, one strand shown. The essentials: as §1

Another experiment deals with T4, ERG (Homo sapiens, UniProt P11308 1-479).
T4 sequence: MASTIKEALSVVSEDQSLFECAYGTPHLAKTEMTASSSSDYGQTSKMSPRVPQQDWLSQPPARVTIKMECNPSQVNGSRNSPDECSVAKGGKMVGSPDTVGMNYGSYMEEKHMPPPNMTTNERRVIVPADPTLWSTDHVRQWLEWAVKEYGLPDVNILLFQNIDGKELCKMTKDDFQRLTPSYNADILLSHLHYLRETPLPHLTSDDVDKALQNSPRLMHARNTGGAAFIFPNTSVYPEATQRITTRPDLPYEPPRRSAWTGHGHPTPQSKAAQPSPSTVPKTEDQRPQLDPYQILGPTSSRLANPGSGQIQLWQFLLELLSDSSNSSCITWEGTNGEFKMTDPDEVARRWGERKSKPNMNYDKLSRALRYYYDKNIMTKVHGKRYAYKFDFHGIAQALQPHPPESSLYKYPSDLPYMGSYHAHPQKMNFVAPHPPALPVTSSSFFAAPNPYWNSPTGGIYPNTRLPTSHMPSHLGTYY
Particulars: protein: recombinant; tags: N-terminal GST; dsDNA, one strand shown. The gist of the method:
as §1

In another experiment the target is ELF1 (Homo sapiens, UniProt P32519 1-619). Particulars: protein: recombinant; tags: N-terminal GST; dsDNA, one strand shown. The essentials:
as §1

Another experiment addresses T5, EHF (Homo sapiens, UniProt Q9NZC4 1-300).
T5 sequence: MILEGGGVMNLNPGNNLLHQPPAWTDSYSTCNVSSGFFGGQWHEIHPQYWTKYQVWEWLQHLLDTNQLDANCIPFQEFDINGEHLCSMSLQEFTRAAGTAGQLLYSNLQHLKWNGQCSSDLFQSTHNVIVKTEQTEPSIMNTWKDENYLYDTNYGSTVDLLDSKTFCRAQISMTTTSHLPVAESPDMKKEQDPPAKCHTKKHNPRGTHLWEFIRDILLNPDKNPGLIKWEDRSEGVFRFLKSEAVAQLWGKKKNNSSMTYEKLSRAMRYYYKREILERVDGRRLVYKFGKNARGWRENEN
As to conditions: protein: recombinant; tags: N-terminal GST; dsDNA, one strand shown. The gist of the method: as §1

A further experiment concerns the target SPI1 (Homo sapiens, UniProt P17947 1-270). As to conditions: protein: recombinant; tags: N-terminal GST; dsDNA, one strand shown. The gist of the method:
as §1

For a further experiment, the target named is SPIB (Homo sapiens, UniProt Q01892 1-262). As to conditions: protein: recombinant; tags: N-terminal GST; dsDNA, one strand shown. The gist of the method: as §1
SPIB, sequence (Q01892 whole entry): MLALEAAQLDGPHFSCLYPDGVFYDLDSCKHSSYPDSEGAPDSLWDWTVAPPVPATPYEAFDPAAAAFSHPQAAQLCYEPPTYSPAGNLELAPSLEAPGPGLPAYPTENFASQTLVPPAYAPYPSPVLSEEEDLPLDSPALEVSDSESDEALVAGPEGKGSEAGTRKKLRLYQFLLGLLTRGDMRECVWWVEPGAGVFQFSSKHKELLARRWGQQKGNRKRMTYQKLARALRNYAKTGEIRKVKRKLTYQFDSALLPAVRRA
For another experiment, the target named is T6, ELK3 (Homo sapiens, UniProt P41970 1-407).
T6 sequence: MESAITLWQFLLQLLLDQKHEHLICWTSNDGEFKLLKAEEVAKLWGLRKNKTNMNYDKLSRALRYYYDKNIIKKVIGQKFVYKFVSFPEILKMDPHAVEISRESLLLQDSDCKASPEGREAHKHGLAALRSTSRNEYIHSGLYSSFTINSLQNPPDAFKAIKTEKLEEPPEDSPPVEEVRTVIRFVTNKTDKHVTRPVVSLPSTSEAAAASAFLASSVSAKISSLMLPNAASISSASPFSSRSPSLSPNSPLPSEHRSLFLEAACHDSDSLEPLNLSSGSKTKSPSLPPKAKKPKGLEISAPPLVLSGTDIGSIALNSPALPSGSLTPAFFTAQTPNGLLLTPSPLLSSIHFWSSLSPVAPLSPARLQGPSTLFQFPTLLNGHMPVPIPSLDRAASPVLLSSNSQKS
As to conditions: protein: recombinant; tags: N-terminal GST; dsDNA, one strand shown. The gist of the method: as §1

Another experiment concerns the target T7, FEV (Homo sapiens, UniProt Q99581 1-238).
T7 sequence: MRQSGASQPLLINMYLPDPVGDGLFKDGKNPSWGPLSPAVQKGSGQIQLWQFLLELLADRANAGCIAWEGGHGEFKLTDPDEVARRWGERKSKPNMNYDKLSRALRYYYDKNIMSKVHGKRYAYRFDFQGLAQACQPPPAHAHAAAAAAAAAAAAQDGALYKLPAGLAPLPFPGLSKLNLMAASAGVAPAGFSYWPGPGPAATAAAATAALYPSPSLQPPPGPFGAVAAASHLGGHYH
Particulars: protein: recombinant; tags: N-terminal GST; dsDNA, one strand shown. The gist of the method: as §1

The target in another experiment is ETV5 (Homo sapiens, UniProt P41161 1-510). Particulars: protein: recombinant; tags: N-terminal GST; dsDNA, one strand shown. The gist of the method: as §1
ETV5, sequence (P41161 whole entry): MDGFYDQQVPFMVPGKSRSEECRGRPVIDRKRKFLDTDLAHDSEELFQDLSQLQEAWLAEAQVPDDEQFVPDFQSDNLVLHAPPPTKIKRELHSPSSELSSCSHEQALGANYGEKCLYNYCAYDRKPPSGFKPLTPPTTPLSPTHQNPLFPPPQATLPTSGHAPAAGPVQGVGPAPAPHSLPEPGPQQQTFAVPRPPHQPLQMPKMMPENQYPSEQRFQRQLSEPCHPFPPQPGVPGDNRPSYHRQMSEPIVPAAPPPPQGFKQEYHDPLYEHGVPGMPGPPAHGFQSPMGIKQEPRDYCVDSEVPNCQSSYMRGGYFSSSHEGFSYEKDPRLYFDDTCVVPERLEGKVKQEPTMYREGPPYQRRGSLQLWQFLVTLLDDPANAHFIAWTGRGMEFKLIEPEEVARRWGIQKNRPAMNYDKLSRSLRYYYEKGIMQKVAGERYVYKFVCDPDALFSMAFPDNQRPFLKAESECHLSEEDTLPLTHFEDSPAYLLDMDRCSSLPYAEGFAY
For a further experiment, the target named is HSF1 (Homo sapiens, UniProt Q00613 1-529). As to conditions: protein: recombinant; tags: N-terminal GST; chain copies: 3; dsDNA, one strand shown. The essentials: as §1
HSF1, sequence (Q00613 whole entry): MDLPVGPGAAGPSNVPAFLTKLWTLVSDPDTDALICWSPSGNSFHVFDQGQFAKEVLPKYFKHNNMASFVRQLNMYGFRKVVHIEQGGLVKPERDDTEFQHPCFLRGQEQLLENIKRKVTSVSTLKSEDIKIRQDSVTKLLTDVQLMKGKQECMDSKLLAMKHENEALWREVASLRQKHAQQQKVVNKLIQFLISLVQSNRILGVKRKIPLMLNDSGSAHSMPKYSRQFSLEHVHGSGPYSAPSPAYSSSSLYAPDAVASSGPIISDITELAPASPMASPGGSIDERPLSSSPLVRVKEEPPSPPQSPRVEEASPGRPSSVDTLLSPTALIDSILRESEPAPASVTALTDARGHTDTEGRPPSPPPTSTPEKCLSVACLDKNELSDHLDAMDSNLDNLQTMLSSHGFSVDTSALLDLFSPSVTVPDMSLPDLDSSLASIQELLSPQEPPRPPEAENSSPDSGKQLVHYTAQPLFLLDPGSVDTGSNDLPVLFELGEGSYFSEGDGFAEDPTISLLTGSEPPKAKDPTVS
Another experiment addresses T8, SPIC (Homo sapiens, UniProt Q8N5J4 1-248).
T8 sequence: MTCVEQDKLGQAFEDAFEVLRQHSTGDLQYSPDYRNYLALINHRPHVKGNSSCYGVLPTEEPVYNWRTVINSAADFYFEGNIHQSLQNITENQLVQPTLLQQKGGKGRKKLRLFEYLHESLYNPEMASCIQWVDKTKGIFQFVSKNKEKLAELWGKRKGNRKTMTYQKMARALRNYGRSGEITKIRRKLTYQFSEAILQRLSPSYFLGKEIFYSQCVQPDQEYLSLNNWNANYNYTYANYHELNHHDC
Particulars: protein: recombinant; tags: N-terminal GST; dsDNA, one strand shown. The essentials: as §1

A further experiment addresses ELF4 (Homo sapiens, UniProt Q99607 1-663). Particulars: protein: recombinant; tags: N-terminal GST; dsDNA, one strand shown. The essentials:
as §1

The target of the next experiment is T9, ELK4 (Homo sapiens, UniProt P28324-2 1-405).
T9 sequence: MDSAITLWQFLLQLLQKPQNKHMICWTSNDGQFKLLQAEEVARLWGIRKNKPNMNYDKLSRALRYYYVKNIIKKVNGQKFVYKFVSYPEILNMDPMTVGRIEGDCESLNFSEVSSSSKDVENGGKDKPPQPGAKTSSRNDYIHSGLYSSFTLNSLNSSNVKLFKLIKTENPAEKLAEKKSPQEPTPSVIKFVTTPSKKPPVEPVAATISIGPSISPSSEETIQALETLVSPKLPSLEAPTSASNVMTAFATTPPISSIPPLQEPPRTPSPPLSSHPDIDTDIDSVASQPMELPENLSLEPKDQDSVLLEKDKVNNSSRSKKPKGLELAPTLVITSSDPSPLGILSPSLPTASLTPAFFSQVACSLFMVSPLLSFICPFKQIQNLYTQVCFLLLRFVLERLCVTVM
Particulars: protein: recombinant; tags: N-terminal GST; dsDNA, one strand shown. The gist of the method:
as §1

The target of the next experiment is T10, ETV2 (Homo sapiens, UniProt O00321 1-342).
T10 sequence: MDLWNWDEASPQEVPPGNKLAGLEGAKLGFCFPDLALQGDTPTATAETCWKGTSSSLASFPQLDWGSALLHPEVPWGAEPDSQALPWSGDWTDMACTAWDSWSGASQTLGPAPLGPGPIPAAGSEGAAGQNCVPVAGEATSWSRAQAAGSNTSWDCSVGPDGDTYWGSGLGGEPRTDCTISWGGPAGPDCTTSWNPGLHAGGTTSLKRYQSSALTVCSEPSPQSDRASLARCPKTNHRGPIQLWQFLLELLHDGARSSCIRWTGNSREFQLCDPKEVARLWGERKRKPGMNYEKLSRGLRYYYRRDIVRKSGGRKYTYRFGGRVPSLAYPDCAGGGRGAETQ
As to conditions: protein: recombinant; tags: N-terminal GST; dsDNA, one strand shown. The gist of the method:
as §1

The target of another experiment is T11, ELF3 (Homo sapiens, UniProt P78545 1-371).
T11 sequence: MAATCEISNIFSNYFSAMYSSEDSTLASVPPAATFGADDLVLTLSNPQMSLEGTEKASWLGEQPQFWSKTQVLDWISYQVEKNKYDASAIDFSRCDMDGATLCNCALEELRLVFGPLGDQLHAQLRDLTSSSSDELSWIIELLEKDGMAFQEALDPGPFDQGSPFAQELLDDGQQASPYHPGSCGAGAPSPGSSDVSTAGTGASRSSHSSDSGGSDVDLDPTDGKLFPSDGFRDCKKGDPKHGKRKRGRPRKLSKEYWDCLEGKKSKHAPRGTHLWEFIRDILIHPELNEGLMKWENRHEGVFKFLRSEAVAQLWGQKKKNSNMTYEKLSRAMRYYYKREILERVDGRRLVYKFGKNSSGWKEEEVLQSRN
Particulars: protein: recombinant; tags: N-terminal GST; dsDNA, one strand shown. The gist of the method:
as §1

A further experiment addresses CRX (Homo sapiens, UniProt O43186 1-299). As to conditions: protein: recombinant; tags: N-terminal GST; dsDNA, one strand shown. The essentials:
as §1

For the next experiment, the target named is ETV1 (Homo sapiens, UniProt P50549 1-477). Particulars: protein: recombinant; tags: N-terminal GST; dsDNA, one strand shown. The essentials: as §1
ETV1, sequence (P50549 whole entry): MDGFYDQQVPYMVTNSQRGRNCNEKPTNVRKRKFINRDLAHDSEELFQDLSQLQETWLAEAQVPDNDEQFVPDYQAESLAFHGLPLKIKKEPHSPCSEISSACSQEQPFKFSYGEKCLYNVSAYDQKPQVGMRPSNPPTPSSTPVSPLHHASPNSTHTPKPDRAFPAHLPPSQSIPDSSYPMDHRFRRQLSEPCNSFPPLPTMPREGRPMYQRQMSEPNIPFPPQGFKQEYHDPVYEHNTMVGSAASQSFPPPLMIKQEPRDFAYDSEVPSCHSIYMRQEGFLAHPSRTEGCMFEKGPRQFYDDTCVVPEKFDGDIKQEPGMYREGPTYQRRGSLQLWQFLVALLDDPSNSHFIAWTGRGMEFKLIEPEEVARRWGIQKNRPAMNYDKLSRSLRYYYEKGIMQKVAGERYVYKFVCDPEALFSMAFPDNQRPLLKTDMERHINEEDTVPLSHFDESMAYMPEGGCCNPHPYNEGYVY

For one sequence, binding signal results are on record in publication PMC7862700, “An all-to-all approach to the identification of sequence-specific readers for epigenetic DNA modifications on cytosine”.

CRX, sequence (O43186 whole entry): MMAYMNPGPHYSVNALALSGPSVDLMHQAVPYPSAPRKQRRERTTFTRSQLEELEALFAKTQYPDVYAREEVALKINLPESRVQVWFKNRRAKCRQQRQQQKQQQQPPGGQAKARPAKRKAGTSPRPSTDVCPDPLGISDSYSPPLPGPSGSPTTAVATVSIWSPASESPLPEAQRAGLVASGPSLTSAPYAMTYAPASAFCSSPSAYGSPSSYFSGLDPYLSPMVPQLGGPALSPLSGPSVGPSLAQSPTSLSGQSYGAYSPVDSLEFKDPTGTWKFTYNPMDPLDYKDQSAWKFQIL
ELF1, sequence (P32519 whole entry): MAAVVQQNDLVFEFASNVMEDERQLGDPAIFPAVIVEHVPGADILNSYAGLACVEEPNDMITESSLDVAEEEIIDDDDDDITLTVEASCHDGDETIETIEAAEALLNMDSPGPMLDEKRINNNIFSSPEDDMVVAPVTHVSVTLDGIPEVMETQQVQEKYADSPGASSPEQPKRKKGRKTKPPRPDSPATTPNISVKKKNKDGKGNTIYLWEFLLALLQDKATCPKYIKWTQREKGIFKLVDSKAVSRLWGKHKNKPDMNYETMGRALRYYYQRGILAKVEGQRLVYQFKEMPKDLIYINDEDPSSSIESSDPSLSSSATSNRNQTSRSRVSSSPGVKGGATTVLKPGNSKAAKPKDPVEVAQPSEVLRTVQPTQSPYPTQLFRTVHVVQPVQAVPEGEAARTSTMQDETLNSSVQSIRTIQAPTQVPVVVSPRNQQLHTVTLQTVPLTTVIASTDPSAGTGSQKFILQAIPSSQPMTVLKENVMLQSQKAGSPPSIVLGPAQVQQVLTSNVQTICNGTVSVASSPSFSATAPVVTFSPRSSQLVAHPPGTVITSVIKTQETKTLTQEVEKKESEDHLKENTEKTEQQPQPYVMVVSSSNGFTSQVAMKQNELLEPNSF
ELF4, sequence (Q99607 whole entry): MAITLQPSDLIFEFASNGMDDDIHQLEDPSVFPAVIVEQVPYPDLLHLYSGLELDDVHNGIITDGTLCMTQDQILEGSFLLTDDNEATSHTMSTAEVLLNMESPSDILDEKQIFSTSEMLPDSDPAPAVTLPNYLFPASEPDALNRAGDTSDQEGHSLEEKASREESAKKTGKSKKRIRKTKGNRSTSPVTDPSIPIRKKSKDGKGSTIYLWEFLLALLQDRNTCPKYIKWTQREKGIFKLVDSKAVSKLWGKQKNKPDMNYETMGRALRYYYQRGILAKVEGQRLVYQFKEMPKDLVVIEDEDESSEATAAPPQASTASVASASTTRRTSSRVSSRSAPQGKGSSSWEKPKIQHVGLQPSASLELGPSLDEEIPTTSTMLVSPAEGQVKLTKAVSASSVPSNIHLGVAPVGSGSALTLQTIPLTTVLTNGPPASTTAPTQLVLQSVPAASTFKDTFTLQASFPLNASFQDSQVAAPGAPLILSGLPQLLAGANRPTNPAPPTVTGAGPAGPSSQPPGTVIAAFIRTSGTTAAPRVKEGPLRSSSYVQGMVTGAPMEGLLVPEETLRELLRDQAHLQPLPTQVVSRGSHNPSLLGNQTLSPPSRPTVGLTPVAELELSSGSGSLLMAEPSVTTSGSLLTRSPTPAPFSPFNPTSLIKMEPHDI

As to ACCTGG, the binding signal in the experiment with FLI1 was 1.25 fold enrichment (6-mer frequency, TF over GST control); with ELK1, 1.28 fold enrichment (6-mer frequency, TF over GST control); in the experiment with GABPA, 1.25 fold enrichment (6-mer frequency, TF over GST control); in the experiment with ERG, 1.25 fold enrichment (6-mer frequency, TF over GST control); with ELF1 it was 1.25 fold enrichment (6-mer frequency, TF over GST control); with EHF, 1.22 fold enrichment (6-mer frequency, TF over GST control). Moreover, the binding signal with SPI1 was 1.2 fold enrichment (6-mer frequency, TF over GST control); with SPIB, 1.31 fold enrichment (6-mer frequency, TF over GST control); with ELK3, 1.23 fold enrichment (6-mer frequency, TF over GST control); with FEV, 1.17 fold enrichment (6-mer frequency, TF over GST control); in the experiment with ETV5 it was 1.2 fold enrichment (6-mer frequency, TF over GST control); in the experiment with HSF1, 1.2 fold enrichment (6-mer frequency, TF over GST control). The binding signal was 1.18 fold enrichment (6-mer frequency, TF over GST control) with SPIC; 1.33 fold enrichment (6-mer frequency, TF over GST control) in the experiment with ELF4; 1.25 fold enrichment (6-mer frequency, TF over GST control) in the experiment with ELK4; 1.35 fold enrichment (6-mer frequency, TF over GST control) in the experiment with ETV2; 1.19 fold enrichment (6-mer frequency, TF over GST control) in the experiment with ELF3; 1.14 fold enrichment (6-mer frequency, TF over GST control) in the experiment with CRX. In addition, the binding signal in the experiment with ETV1 was 1.29 fold enrichment (6-mer frequency, TF over GST control).
